PubChem BioAssay (NCATS)
Records with an inconclusive call do not appear. Activity calls are given as the source filed them. The call rests on the fitted dose curve; in most records, active means well fitted inhibition curve with a large enough effect; inconclusive means small, poorly fitted or top-dose-only effect; inactive means flat fitted curve, though single readings scatter.

target: Glutathione peroxidase 1 (Homo sapiens) (UniProt P07203); experiment: Primary qHTS Assay for Inhibitors of Recombinant Selenoprotein Glutathione Peroxidase 1 (GPX1) (AID 1845191); conditions: recombinant GPX1, GR-coupled NADPH fluorescence, 15 min; series mostly up to 48.8 µM; activity, negative = inhibition: at the top concentration
How it was run: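 Recombinant GPX1 (10 nM final) was preincubated with compound for 30 min at room temperature, then reacted with 1 mM GSH, 0.5 mM CHP, 0.5 mM NADPH and 100 nM glutathione reductase; NADPH fluorescence (340/450 nm) was read at 0 and 15 min.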
Further: nearly all actives have a fitted effect of over 65% in size.
On the % scale 0 is the no-effect control and ±100 the full control effect.

Glutathione peroxidase 1 (Homo sapiens), sequence (P07203 whole entry, looked up): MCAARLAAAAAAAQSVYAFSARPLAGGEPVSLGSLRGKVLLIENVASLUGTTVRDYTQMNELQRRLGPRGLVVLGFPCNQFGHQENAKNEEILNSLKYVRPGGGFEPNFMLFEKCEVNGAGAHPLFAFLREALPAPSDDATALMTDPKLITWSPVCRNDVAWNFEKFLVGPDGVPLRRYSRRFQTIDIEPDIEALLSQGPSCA

Compound | outcome | activity, negative = inhibition | Potency
O=C(O)Cc1c[nH]c2ccc(O)cc12 | inactive |  | 
N#Cc1cc2nc(O)c(O)nc2cc1[N+](=O)[O-] | inactive |  | 
O=C(O)C1=CCCNC1 |  | -22.4% (inactive) | 
Nc1ncnc2c1ncn2C1CCCC1 |  | -2.06% (inactive) | 
O=c1[nH]c2cc(Cl)ccc2c(O)c1-c1ccc(Oc2ccccc2)cc1 |  | -23.6% (inactive) | 
Nc1ncnc2c1ncn2C1CCCO1 (stereo unspecified) | inactive |  | 
O=c1onc2n1-c1cc(Br)ccc1OC2 |  | -7.5% (inactive) | 
NCCNS(=O)(=O)c1cccc2c(Cl)cccc12 | inactive |  | 
NCC(O)c1ccc(O)c(O)c1 (stereo unspecified) |  | -3.72% (inactive) | 
COc1cc(/C=C(\C#N)C(=O)Nc2nnc(C(F)(F)F)s2)ccc1OCc1ccc(C(F)(F)F)cc1C(F)(F)F |  |  | inactive
N=C(N)c1ccccc1 |  | -10.1% (inactive) | 
CC(C)C[C@H](NC(=O)[C@H](O)[C@H](N)Cc1ccccc1)C(=O)O | inactive |  | 
O=C(O)C1=CCCN(CCON=C(c2ccccc2)c2ccccc2)C1 | inactive |  | 
CCCc1c(-c2ccc(O)cc2)nn(-c2ccc(O)cc2)c1-c1ccc(O)cc1 |  | -25.5% (inactive) | 
CC(=O)[C@H]1CCC2C3CC=C4C[C@@H](OS(=O)(=O)O)CC[C@]4(C)C3CC[C@@]21C (stereo partly specified) |  | -18.2% (inactive) | 
CC(N)(Cc1ccc(O)c(O)c1)C(=O)O (stereo unspecified) | inactive |  | 
C[C@]12C=CC(=O)C=C1CC[C@@H]1C2=CC[C@]2(C)[C@@H](C(=O)CN3CCN(c4cc(N5CCCC5)nc(N5CCCC5)n4)CC3)CC[C@@H]12 |  | -34.6% (inactive) | 
CCN(CC)CCOC(=O)c1cc(Cl)c(N)cc1OC |  | -10.7% (inactive) | 
Cc1cc(Cn2cnc3c2C[C@@H](C(=O)O)N(C(=O)C(c2ccccc2)c2ccccc2)C3)ccc1N | inactive |  | 

Compound | outcome | activity, negative = inhibition | Potency
Cn1c(=O)c2c(nc(/C=C/c3cccc(Cl)c3)n2C)n(C)c1=O | inactive |  | 
OC[C@H]1O[C@H](n2cnc3c(N[C@H]4CCC[C@@H]4O)ncnc32)[C@H](O)[C@@H]1O |  | -17.2% (inactive) | 
O=C1C2C=CC=CC2=NC(=S)N1CCN1CCC(=C(c2ccc(F)cc2)c2ccc(F)cc2)CC1 (stereo unspecified) |  | 1.21% (inactive) | 
CC(=O)NCCc1c[nH]c2ccc(O)cc12 |  | 4.52% (inactive) | 
CCCCCCC/C=C\CCCCCCCCC(=O)O |  | -21.2% (inactive) | 
O=C(O)c1cc2cc(F)ccc2[nH]1 | inactive |  | 
O=C(O)c1ccccc1Nc1ccccc1 |  | -6.76% (inactive) | 
Nn1nnc2ccccc21 | inactive |  | 
COc1cc(C(O)C(=O)O)ccc1O (stereo unspecified) |  | -10.9% (inactive) | 
NC(=O)c1ccccc1 | inactive |  | 
COc1ccc(-c2ccc(N)[n+](CCCC(=O)O)n2)cc1 |  | -9.45% (inactive) | 
[N-]=[N+]=Nc1ccc(C(=O)CSC[C@H](NC(=O)CC[C@H](N)C(=O)O)C(=O)NCC(=O)O)cc1 |  | -20.7% (inactive) | 
N[C@H](C(=O)O)[C@H](Cc1ccccc1)C(=O)O |  | 1.95% (inactive) | 
COc1ccc(C(=O)NCc2cccnc2)cc1C(=O)NCc1cccnc1 |  | -4.06% (inactive) | 
N[C@@H](Cc1c[nH]c2ccccc12)C(=O)O | inactive |  | 
N[C@@H](CS(=O)O)C(=O)O |  | -15.9% (inactive) | 
O=C(O)C1CCNCC1 | inactive |  | 
CC(C)(C)c1ccc(/C=C/C(=O)Nc2ccc3c(c2)OCCO3)cc1 |  | -22.5% (inactive) | 
C=C1C(=O)O[C@@H]2[C@H]3O[C@]3(C)CCC=C(C)CC[C@@H]12 | inactive |  | 

target: Phospholipid hydroperoxide glutathione peroxidase GPX4 (Homo sapiens) (UniProt P36969); experiment: Primary qHTS Assay for Inhibitors of Recombinant Selenoprotein Glutathione Peroxidase 4 (GPX4) (AID 1845192); conditions: recombinant GPX4, GR-coupled NADPH fluorescence, 15 min; series mostly up to 50 µM; activity change, negative = inhibition: at the top concentration
How it was run: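 GR-coupled readout: 100 nM GR, 1 mM GSH, 0.5 mM NADPH; NADPH fluorescence (ex 340/em 450 nm) read at t=0 and after 15 min RT. GPX4 200 nM, preincubated 30 min with compound; substrate 0.5 mM CHP.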

Phospholipid hydroperoxide glutathione peroxidase GPX4 (Homo sapiens), sequence (P36969 whole entry, looked up): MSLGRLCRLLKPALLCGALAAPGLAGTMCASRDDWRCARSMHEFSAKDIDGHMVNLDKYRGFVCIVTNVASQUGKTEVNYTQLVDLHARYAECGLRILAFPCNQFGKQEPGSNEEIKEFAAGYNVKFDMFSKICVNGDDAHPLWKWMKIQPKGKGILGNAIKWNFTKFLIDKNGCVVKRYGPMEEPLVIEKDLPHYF

Compound | activity change, negative = inhibition | outcome
O=C(O)Cc1c[nH]c2ccc(O)cc12 | 1.01% (inactive) | 
N#Cc1cc2nc(O)c(O)nc2cc1[N+](=O)[O-] | -9.38% (inactive) | 
O=C(O)C1=CCCNC1 | -9.96% (inactive) | 
Nc1ncnc2c1ncn2C1CCCC1 | 1.02% (inactive) | 
O=c1[nH]c2cc(Cl)ccc2c(O)c1-c1ccc(Oc2ccccc2)cc1 | -13.2% (inactive) | 
Nc1ncnc2c1ncn2C1CCCO1 (stereo unspecified) |  | inactive
O=c1onc2n1-c1cc(Br)ccc1OC2 |  | inactive
NCCNS(=O)(=O)c1cccc2c(Cl)cccc12 |  | inactive
NCC(O)c1ccc(O)c(O)c1 (stereo unspecified) | 1.61% (inactive) | 
COc1cc(/C=C(\C#N)C(=O)Nc2nnc(C(F)(F)F)s2)ccc1OCc1ccc(C(F)(F)F)cc1C(F)(F)F |  | inactive
N=C(N)c1ccccc1 | -3.54% (inactive) | 
CC(C)C[C@H](NC(=O)[C@H](O)[C@H](N)Cc1ccccc1)C(=O)O |  | inactive
O=C(O)C1=CCCN(CCON=C(c2ccccc2)c2ccccc2)C1 |  | inactive
CCCc1c(-c2ccc(O)cc2)nn(-c2ccc(O)cc2)c1-c1ccc(O)cc1 | -21.8% (inactive) | 
CC(=O)[C@H]1CCC2C3CC=C4C[C@@H](OS(=O)(=O)O)CC[C@]4(C)C3CC[C@@]21C (stereo partly specified) | -4.31% (inactive) | 
CC(N)(Cc1ccc(O)c(O)c1)C(=O)O (stereo unspecified) |  | inactive
C[C@]12C=CC(=O)C=C1CC[C@@H]1C2=CC[C@]2(C)[C@@H](C(=O)CN3CCN(c4cc(N5CCCC5)nc(N5CCCC5)n4)CC3)CC[C@@H]12 | -27.6% (inactive) | 
CCN(CC)CCOC(=O)c1cc(Cl)c(N)cc1OC | -2.14% (inactive) | 
Cc1cc(Cn2cnc3c2C[C@@H](C(=O)O)N(C(=O)C(c2ccccc2)c2ccccc2)C3)ccc1N | 0.453% (inactive) | 

Compound | activity change, negative = inhibition | outcome
Cn1c(=O)c2c(nc(/C=C/c3cccc(Cl)c3)n2C)n(C)c1=O |  | inactive
OC[C@H]1O[C@H](n2cnc3c(N[C@H]4CCC[C@@H]4O)ncnc32)[C@H](O)[C@@H]1O | -10.7% (inactive) | 
O=C1C2C=CC=CC2=NC(=S)N1CCN1CCC(=C(c2ccc(F)cc2)c2ccc(F)cc2)CC1 (stereo unspecified) | 0.407% (inactive) | 
CC(=O)NCCc1c[nH]c2ccc(O)cc12 |  | inactive
CCCCCCC/C=C\CCCCCCCCC(=O)O | -21.4% (inactive) | 
O=C(O)c1cc2cc(F)ccc2[nH]1 |  | inactive
O=C(O)c1ccccc1Nc1ccccc1 | 3.71% (inactive) | 
Nn1nnc2ccccc21 |  | inactive
COc1cc(C(O)C(=O)O)ccc1O (stereo unspecified) | -4.91% (inactive) | 
NC(=O)c1ccccc1 |  | inactive
COc1ccc(-c2ccc(N)[n+](CCCC(=O)O)n2)cc1 | -6.55% (inactive) | 
[N-]=[N+]=Nc1ccc(C(=O)CSC[C@H](NC(=O)CC[C@H](N)C(=O)O)C(=O)NCC(=O)O)cc1 | -12% (inactive) | 
N[C@H](C(=O)O)[C@H](Cc1ccccc1)C(=O)O |  | inactive
COc1ccc(C(=O)NCc2cccnc2)cc1C(=O)NCc1cccnc1 | 4.38% (inactive) | 
N[C@@H](Cc1c[nH]c2ccccc12)C(=O)O |  | inactive
N[C@@H](CS(=O)O)C(=O)O | -10.2% (inactive) | 
O=C(O)C1CCNCC1 | 2.87% (inactive) | 
CC(C)(C)c1ccc(/C=C/C(=O)Nc2ccc3c(c2)OCCO3)cc1 | -14.9% (inactive) | 
C=C1C(=O)O[C@@H]2[C@H]3O[C@]3(C)CCC=C(C)CC[C@@H]12 |  | inactive
